AmpC nodet inh: blocks E. coli AmpC beta-lactamase in absence of detergent; Potency, µM (titrated, usually from 28.7 µM), inactives show at the highest dose activity change, negative = inhibition; AmpC nitrocefin hydrolysis, absorbance 480 nm, no detergent; 71,000 compounds, 1.8% hits; AID 585; further: % of control where 0% means no effect
Target sequence (P00811 whole entry, looked up): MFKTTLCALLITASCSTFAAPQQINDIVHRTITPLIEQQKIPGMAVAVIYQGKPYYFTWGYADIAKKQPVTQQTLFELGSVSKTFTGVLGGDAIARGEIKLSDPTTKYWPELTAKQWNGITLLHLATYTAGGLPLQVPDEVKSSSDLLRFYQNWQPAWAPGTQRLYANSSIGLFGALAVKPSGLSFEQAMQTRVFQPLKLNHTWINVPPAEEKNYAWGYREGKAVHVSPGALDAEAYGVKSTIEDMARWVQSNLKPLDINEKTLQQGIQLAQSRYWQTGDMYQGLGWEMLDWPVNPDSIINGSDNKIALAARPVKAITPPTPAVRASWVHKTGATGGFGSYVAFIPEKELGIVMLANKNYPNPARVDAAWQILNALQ
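AmpC in 20 mM phosphate buffer pH 7.0 was preincubated 15 min at room temperature with compounds. Nitrocefin (800 uM stock) was then added and hydrolysis followed at 480 nm every 20 s for 4 min.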
SmPrx2 inh: inhibitors of Schistosoma mansoni peroxiredoxin 2; S. mansoni Prx2 activity coupled to TGR/GSH (TGR is thioredoxin glutathione reductase), NADPH fluorescence loss, qHTS; Potency, µM; 65,000 compounds, 0.07% hits
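Coupled assay in which S. mansoni TGR passes NADPH reducing equivalents via glutathione to Prx2, which reduces H2O2. Compounds were preincubated 15 min at room temperature with 25 nM TGR/50 nM Prx2 mix. Kinetic NADPH fluorescence loss (ex 365/em 450 nm) was monitored.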
LT uptake inh: blocks cellular internalization of anthrax lethal toxin. Cells, anthrax lethal toxin internalization, FRET ratio (460/530). Potency, µM (titrated, usually from 40 µM), for inactives: at the highest dose activity change, negative = inhibition, usual class: inhibitors. 70,000 compounds, 0.67% hits; further: on the % scale 0 is the no-effect control and ±100 the full control effect; nearly all actives have a fitted effect of over 50% in size
AmpC inh det: AmpC beta-lactamase inhibition, detergent assay. purified AmpC, nitrocefin hydrolysis with detergent. Potency, µM (highest dose often 28.7 µM), inactives show at the highest dose activity change, negative = inhibition. 71,000 compounds, 0.09% hits. AID 584; active means well fitted curve in the direction sought with a large enough effect; inconclusive means small, poorly fitted or top-dose-only effect; further: on the % scale 0 is the no-effect control and ±100 the full control effect
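E. coli AmpC (5.3 nM) in 20 mM phosphate pH 7.0 with 0.01% Triton X-100, preincubated 15 min RT with compound; nitrocefin (2 uL of 800 uM stock) hydrolysis followed by 480 nm absorbance every 20 s over 4 min.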
* = called active by the depositor; ? = inconclusive; . = no result given; ! = a repeat was not active; [ ] = dose if it differs, or a comment. Sampled rows, rich in hits. Any-hit rate of the full collection: about 2.4%. Unless noted, the call rests on the fitted dose curve. Potency means the concentration at half of the fitted maximal effect.

SMILES	AmpC nodet inh	SmPrx2 inh	LT uptake inh	AmpC inh det
C[C@@]1(C(NS(=O)(=O)c2cccc3cccnc23)c2ccc(-c3ccccc3)cc2)C[C@H]1C1CCCCC1 (some centres not stated)	-17%	?	?	0%
Cc1ccc(/C(C#N)=C/c2cccc([N+](=O)[O-])c2)cc1	-4%[5.75 µM]	>57	?	-4%[5.75 µM]
Cc1nn(-c2ccccc2)c2sc(C(=O)N(CC(=O)NC(C)(C)C)Cc3ccco3)cc12	77%	>57	13µM*	-6%
CCCCOc1ccc(-c2c(C#N)c(N)nc(SCC(N)=O)c2C#N)cc1	20µM*[single pt active]	>57	?	6%
CCCCn1c(=S)[nH]c2c(oc3ccc(Cl)cc32)c1=O	6.3µM*	>57	22%	1%
CSCC[C@@H]1NC(=O)C/C=C\[C@@H](C)COC(=O)[C@@H](C)COC1=O	.	.	-15%[0.32 µM]	.
COc1ccccc1Oc1ccc2c(c1)C(=O)N(c1ccc(O)cc1)C2=O	13µM*[single pt active]	>57	0%	-2%
CC(=O)n1nc(-c2ccco2)nc1SCc1ccccc1	?	?	7.9µM*	-2%
COc1ccccc1-c1nnc(SCC(=O)NCc2c(C)c(Cl)cc(C(C)C)c2O)o1	94%	>57	10µM*	0%
Cc1csc2nc(CSc3nncn3-c3ccccc3)c(Br)n12	0%	>57	-11%	11%
COCCNc1ccnc(-c2ccccc2CN(C)C)n1	-7%	>57	-15%	11%
N#C/C(=C\c1ccc(O)c(O)c1)C(N)=S	-20%	?	25µM*!	-1%
CC(C)(C)NC(=O)C(Cc1ccccc1)NS(=O)(=O)c1ccc2c(c1)CCC(=O)N2 (configuration not stated)	-6%	>57	6%	14%
CCOc1ccc(Cn2nnc(C(=O)NCc3ccc(OC)cc3)c2N)cc1	4µM*[single pt active]	>57	-16%	15%
Cn1c(C(=O)N2CCN(C3CCCCC3)CC2)cc2c(=O)n(C)c3ccccc3c21	4µM*[single pt active]	>57	-6%	13%
CCCCNC(=O)c1cc2c(-c3ccc(Cl)cc3)nn(C)c2s1	26%	.	-5%	12%
CCc1cc2cc(C(=O)N3CCN(Cc4ccccc4)CC3)sc2s1	76%	.	13µM*	1%
Cc1cc(NC(=O)c2cc(C)on2)no1	7%	>57	0%	0%
O=C(Oc1ccc2c3c(c(=O)oc2c1)CCCC3)c1ccco1	2%	55*	?	6%
CCC(Cl)CC(Cl)C(Cl)C(Cl)C(Cl)C(C)Cl (configuration not stated)	-18%	.	2.5µM*	13%
COc1cccc(C2=NOC(C(=O)N3CCc4ccccc4C3)C2)c1 (configuration not stated)	23%	>57	?	13%
Cc1cccc(C)c1OCC(O)Cn1ccnc1C (configuration not stated)	4µM*[single pt active]	>57	-8%	2%
CCc1ccc(NC(=O)NCCN2CCc3ccccc3C2)cc1	13%	>57	-22%	-2%
CCCSc1nnc(Cn2c(=O)sc3ccccc32)n1C	4µM*[single pt active]	>57	-14%	12%
CC(=O)c1ccc(OCC(O)CN2C(C)CCCC2C)cc1 (configuration not stated)	4µM*[single pt active]	>57	-10%	12%
SMILES	AmpC nodet inh	SmPrx2 inh	LT uptake inh	AmpC inh det
Cn1nc(CC(=O)NC2CCCCCC2)c2ccccc2c1=O	3.2µM*[single pt active]	>57	?	11%
CCOC(=O)N1CCN(c2c(NCCN3CCN(Cc4ccccc4)CC3)c(=O)c2=O)CC1	4µM*[single pt active]	>57	-10%	12%
Cc1ccc2c(c1)-c1c(cnn1CC(=O)O)CO2	-13%	>57	8%	-1%
CCOc1cccc(-c2nnc3sc(COc4ccc(C)cc4)nn23)c1	16%	>57	-13%	1%
O=C(C[C@@H](C(=O)O)N1CCOCC1)c1ccccc1	0%[5.75 µM]	>57	-5%[8 µM]	-5%[5.75 µM]
Cc1cc(NC(=O)Cc2cccs2)no1	13µM*	>57	-2%	-5%
Cc1csc2nc(CSc3nc4ccccc4o3)c(Br)n12	18%	>57	13µM*	-4%
c1ccc2c(c1)c1c3n2CCNC3CCC1 (configuration not stated)	11%	>57	?	-4%

From PubChem BioAssay
